PubChem BioAssay AID589 (National Center for Advancing Translational Sciences (NCATS), 2007)
Screen size: about 59,000 compounds; about 6,200 (11%) were called active. Not shown: some 9% with an inconclusive outcome. Rule as the data show it: active = max dye-equivalent concentration above about 10 nM; inconclusive = mostly about 1.1 nM to 9.6 nM; inactive = weaker than that. Many of the other results were omitted from the sample, so actives are more common in it than they were.

Assay: qHTS Assay for Spectroscopic Profiling in 4-MU Spectral Region
Settings: compound autofluorescence, 340/450 nm, 4-MU equivalents; active compounds read high
In short: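 Compounds in 100 mM Tris, pH 8.0, sat 15 min at room temperature before fluorescence was read at 340 nm excitation/450 nm emission; a per-plate six-point 4-MU standard curve converted signals to dye-equivalent concentration at each compound concentration.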
With `COc1ccc(-n2c(SCC(=O)Nc3ccc4c(c3)OCO4)nnc2C(C)N2CCCCC2)cc1` (configuration not stated) the max dye-equivalent concentration was “inactive”.
With `COc1ccc2[nH]cc(CCNc3ncnc4ccc(-c5ccccc5CN(C)C)cc34)c2c1` the max dye-equivalent concentration was “inactive”.
In the case of `COc1ccc2nc(N3CCCC(O)C3)c(C#N)cc2c1` (configuration not stated), the max dye-equivalent concentration is reported as 170 nM (active).
With `CCOc1ccc2cc(C#N)c(SCC(=O)OC)nc2c1` the max dye-equivalent concentration was 37 nM (active).
With `CCOCC(=O)Nc1sc2c(c1C(=O)OCC)CCCC2` the max dye-equivalent concentration was “inactive”.
With `O=C(CCn1c(=S)[nH]c2ccccc2c1=O)NCCCN1CCCC1=O` the max dye-equivalent concentration was “inactive”.
In the case of `c1ccc(-c2nnc3n2NC(c2ccc4c(c2)OCO4)S3)cc1` (configuration not stated), the max dye-equivalent concentration is reported as “inactive”.
With `O=C(C1CCCO1)N1CCC(c2nc3ccccc3[nH]2)CC1` (configuration not stated) the max dye-equivalent concentration was “inactive”.
In the case of `CCOc1ccccc1N=C1NC(=O)CS1`, the max dye-equivalent concentration is reported as “inactive”.
With `Cc1c(C(=O)NCCN2CCOCC2)sc2nc(-c3ccc(F)cc3)cn12` the max dye-equivalent concentration was “inactive”.
In the case of `O=C(c1ccc2c(c1)C(=O)N(c1ccc(Cl)cc1)C2=O)N1CCN(c2ccccn2)CC1`, the max dye-equivalent concentration is reported as “inactive”.
With `COc1ccccc1N1CCN(C(=O)Cn2nnc(-c3cccs3)n2)CC1` the max dye-equivalent concentration was “inactive”.
With `Cc1ccccc1Nc1nnc(C)c(=O)[nH]1` the max dye-equivalent concentration was “inactive”.
In the case of `Oc1c(Br)cc(CN(Cc2cc(Br)c(O)c(Br)c2)C2CCCCC2)cc1Br`, the max dye-equivalent concentration is reported as “inactive”.
With `Cn1c(-c2ccc(F)cc2)cnc1SCC(=O)NCc1ccco1` the max dye-equivalent concentration was “inactive”.
For `COCCn1c(=O)c(CCc2ccccc2)nc2cncnc21`, the max dye-equivalent concentration was 83 nM (active).
For `COc1ccccc1N1CCN(C(=O)c2ccc(S(=O)(=O)N3CCCCC3)cc2)CC1`, the max dye-equivalent concentration was “inactive”.
With `COc1ccccc1C(=O)n1nc(-c2ccccc2)nc1N` the max dye-equivalent concentration was “inactive”.
In the case of `CC(C)(C)c1cc(C(=O)NCc2cccnc2)ccn1`, the max dye-equivalent concentration is reported as “inactive”.
For `CCOc1ccccc1C1C(C(=O)OC)=CN(C)C=C1C(=O)OC`, the max dye-equivalent concentration was 10000 nM (active).
In the case of `C/C=C1\C(=O)C[C@@H]2[C@@H]3CCC4=CC(=O)CC[C@@]4(C)[C@H]3CC[C@@]12C`, the max dye-equivalent concentration is reported as 12 nM (active).
In the case of `O=C(O)C1CCCN1S(=O)(=O)c1ccc2c(c1)CCC2` (configuration not stated), the max dye-equivalent concentration is reported as “inactive”.
In the case of `COC(=O)C(C)N(C#N)c1nc(C)nc(C)n1` (configuration not stated), the max dye-equivalent concentration is reported as “inactive”.
With `N#CC(C(N)=O)=C1CCC2(CC1)OCCCCO2` the max dye-equivalent concentration was “inactive”.
With `Cc1nc(NCc2ccccc2)c(C(N)=O)c2c1COC(C)(C)C2` the max dye-equivalent concentration was 100 nM (active).
In the case of `CCOC(=O)C1=C(C)NC(C)=C(C(=O)OCC)C1c1ccccn1`, the max dye-equivalent concentration is reported as 290 nM (active).
With `C=CCn1c(=O)c2ccccc2n2c(SCC(=O)N3CCCc4ccccc43)nnc12` the max dye-equivalent concentration was “inactive”.
